Screening data: PubChem BioAssay, several laboratories
These entries were drawn from the full list.
CYP2C9 inhib: human CYP2C9 inhibition; CYP2C9 Supersomes, luciferin-H conversion, luminescence; inhibition, % at 5 µM; hit rate 20% among 96,000;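 active = blocking of liver enzyme CYP2C9 beyond about 50% at 5 µM, limit read from the data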
Target sequence (P11712 whole entry, looked up): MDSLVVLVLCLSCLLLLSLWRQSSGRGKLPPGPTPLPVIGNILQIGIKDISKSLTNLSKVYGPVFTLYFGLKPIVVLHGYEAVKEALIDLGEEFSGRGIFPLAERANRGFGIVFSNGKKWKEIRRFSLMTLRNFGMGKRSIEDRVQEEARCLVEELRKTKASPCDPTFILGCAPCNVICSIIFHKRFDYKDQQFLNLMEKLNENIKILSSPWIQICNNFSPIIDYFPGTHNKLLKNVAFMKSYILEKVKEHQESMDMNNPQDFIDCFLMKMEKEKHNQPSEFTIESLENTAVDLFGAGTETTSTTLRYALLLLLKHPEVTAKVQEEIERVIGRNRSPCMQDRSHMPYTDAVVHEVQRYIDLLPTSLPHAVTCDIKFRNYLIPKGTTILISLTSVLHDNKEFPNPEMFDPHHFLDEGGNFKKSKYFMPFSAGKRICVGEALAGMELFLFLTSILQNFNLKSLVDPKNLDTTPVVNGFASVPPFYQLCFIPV
PostGolgi yeast: growth inhibition of a yeast mutant, post-Golgi transport screen | post-Golgi transport phenotypic cell assay | inhibition, % at 10 µM | hit rate 0.9% among 98,000;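 note: yeast cells grown in 1536-well plates; yeast grown about 18 h at 30C before absorbance read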
CYP2C19 activ: cytochrome P450 2C19 (human) activation | P33261 | activation factor at 5 µM | 96,000 tested, under 10 active | AID 1025 | recombinant CYP2C19, luciferin-H EGE luminescence; active compounds read high; 0 = fully inhibited enzyme, 1 = untreated enzyme;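 active = activation factor of at least 2 at 5 µM in the primary screen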;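 note: 0 = wells with 2.5 mM tranylcypromine and 1 = vehicle-only wells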
CYP2C9 act: CYP2C9 (human) activation | recombinant CYP2C9, luciferin-H conversion, luminescence; active compounds read high; factor 1 = untreated enzyme, 0 = blocked | P11712 | activation factor at 5 µM | hit rate 1.4% among 96,000;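 active = activation factor of 2 or more for CYP2C9 at a 5 µM dose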;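 note: 0 = sulfaphenazole-blocked wells and 1 = vehicle-only wells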
CYP2C19 inhib: inhibitors of human CYP2C19 | P33261 | CYP2C19 Supersomes, luciferin-H EGE luminescence, 30 min | inhibition, % at 5 µM | hit rate 21% among 96,000 | AID 778;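 active = CYP2C19 inhibition above a set limit at 5 µM in the primary screen, cut at about 50% in these data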;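 note: plate controls were negative control wells for no effect and 2.5 mM tranylcypromine positive control for full effect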
PostGolgi ctrl: yeast control strain growth, post-Golgi counter-screen; AID 738; hit rate 5% among 98,000; efflux-deficient yeast background strain, growth absorbance A615, 16 h; inhibition, % at 10 µM
Numbers without * were called inactive. Cut-off read from the data, not from the text of the source, unless noted: active = inhibition above about 30%; inactive = the rest.

`C=CCn1c(N)cc(=O)nc1SCC(=O)NC(C)c1ccccc1` (stereo not given) gave CYP2C9 inhib -16, PostGolgi yeast 2, CYP2C19 activ 0.5, CYP2C9 act 1.2, CYP2C19 inhib 52* and PostGolgi ctrl 0.
`CCN(CC)c1ccc(NS(=O)(=O)c2ccc3c(c2)oc(=O)n3C)c(C)c1` gave CYP2C9 inhib 53*, PostGolgi yeast -9, CYP2C19 activ 0.2, CYP2C9 act 0.5, CYP2C19 inhib 84* and PostGolgi ctrl 7.
Screening CC(C)CC(=O)Nc1ccc(C(=O)NNC(=O)C(c2ccccc2)c2ccccc2)cc1 returned CYP2C9 inhib 29, PostGolgi yeast -5, CYP2C19 activ 0.8, CYP2C9 act 0.7, CYP2C19 inhib 18 and PostGolgi ctrl -2.
`COC(=O)CS(=O)(=O)c1nnc([C@H](Cc2ccccc2)NC(=O)OC(C)(C)C)o1` gave CYP2C9 inhib 77*, PostGolgi yeast 6, CYP2C19 activ 0.2, CYP2C9 act 0.2, CYP2C19 inhib 84* and PostGolgi ctrl 3.
`CCc1cc2ccccc2nc1SCC(=O)N1CCN(C(=O)c2ccco2)CC1` gave CYP2C9 inhib 80*, PostGolgi yeast 8, CYP2C19 activ 0.2, CYP2C9 act 0.2, CYP2C19 inhib 83* and PostGolgi ctrl 23.
`COC(=O)C1=C(C)OC(N)=C(C#N)C1c1ccccc1` (stereo not given) gave CYP2C9 inhib 44, PostGolgi yeast -4, CYP2C19 activ 0.2, CYP2C9 act 0.6, CYP2C19 inhib 83* and PostGolgi ctrl 4.
O=C(N/N=C\c1ccc(F)cc1)c1csnn1 was read as CYP2C9 inhib 11, PostGolgi yeast -8, CYP2C19 activ 0.8, CYP2C9 act 0.9, CYP2C19 inhib 16 and PostGolgi ctrl -4.
Screening O=C(CSc1nnc(CNC(=O)c2cccs2)o1)Nc1cccc(C(F)(F)F)c1 returned CYP2C9 inhib 22, PostGolgi yeast -7, CYP2C19 activ 0.8, CYP2C9 act 0.8, CYP2C19 inhib 25 and PostGolgi ctrl 10.
Screening CN(Cc1nc2ccccc2c(=O)[nH]1)CC(O)COCc1ccco1 (stereo not given) returned CYP2C9 inhib -8, PostGolgi yeast 0, CYP2C19 activ 1, CYP2C9 act 1.1, CYP2C19 inhib 3 and PostGolgi ctrl -2.
For CS(=O)(=O)N(CC(=O)NCc1ccco1)c1ccc(Cl)c(C(F)(F)F)c1 the results were CYP2C9 inhib -28, PostGolgi yeast -6, CYP2C19 activ 0.8, CYP2C9 act 1.3, CYP2C19 inhib 24 and PostGolgi ctrl 0.
COc1ccc(NC(=O)C=C(C)C)cc1Cl was read as CYP2C9 inhib 14, PostGolgi yeast 3, CYP2C19 activ 0.4, CYP2C9 act 0.9, CYP2C19 inhib 58* and PostGolgi ctrl -6.
Screening O=c1c([N+](=O)[O-])cc(C(F)(F)F)cn1Cc1c(Cl)cccc1Cl returned CYP2C9 inhib 20, PostGolgi yeast 0, CYP2C19 activ 0.5, CYP2C9 act 0.8, CYP2C19 inhib 46 and PostGolgi ctrl 6.
For Cc1cc(C)cc(OCC(=O)Nc2ccc(N3CCCC3)cc2)c1 the results were CYP2C9 inhib -20, PostGolgi yeast -3, CYP2C19 activ 1.1, CYP2C9 act 1.2, CYP2C19 inhib -7 and PostGolgi ctrl -3.
For CCOC(=O)C(CCCOc1ccccc1C)C(=O)OCC the results were CYP2C9 inhib 47, PostGolgi yeast -8, CYP2C19 activ 0.8, CYP2C9 act 0.5, CYP2C19 inhib 16 and PostGolgi ctrl 5.
Cc1nc(C(F)(F)F)nc(Nc2ccc(Br)cc2)c1C#N was read as CYP2C9 inhib 2, PostGolgi yeast 0, CYP2C19 activ 0.4, CYP2C9 act 1, CYP2C19 inhib 64* and PostGolgi ctrl 5.
Screening O=S(=O)(Nc1nc2ccccc2nc1NCc1ccco1)c1ccc(Cl)cc1 returned CYP2C9 inhib 98*, PostGolgi yeast -8, CYP2C19 activ 0.5, CYP2C9 act 0, CYP2C19 inhib 51* and PostGolgi ctrl 38*.
Cn1cnnc1SCC(=O)Nc1sccc1C#N was read as CYP2C9 inhib 2, PostGolgi yeast 8, CYP2C19 activ 1, CYP2C9 act 1, CYP2C19 inhib -4 and PostGolgi ctrl 4.
For CC(C)N(C)C1CCN(C(=O)Nc2ccc(Cl)c(Cl)c2)CC1 the results were CYP2C9 inhib -18, PostGolgi yeast -4, CYP2C19 activ 1.2, CYP2C9 act 1.2, CYP2C19 inhib -19 and PostGolgi ctrl 3.
Screening O=C(Cn1cnc2ccccc2c1=O)Nc1ccc2c(c1)CCC2 returned CYP2C9 inhib 40, PostGolgi yeast 2, CYP2C19 activ 0.7, CYP2C9 act 0.6, CYP2C19 inhib 30 and PostGolgi ctrl -4.
`Cn1c(=O)c2nc(-c3ccc(Cl)cc3Cl)oc2c2ccccc21` gave PostGolgi yeast 4 and PostGolgi ctrl 11.
Cn1nc(-c2ccc(C(=O)N3CCN(Cc4ccccc4)CC3)cc2)c2ccccc2c1=O was read as CYP2C9 inhib 73*, PostGolgi yeast 3, CYP2C19 activ 0.3, CYP2C9 act 0.3, CYP2C19 inhib 69* and PostGolgi ctrl 25.
Screening CCc1ccc(N=C2N=C(N)c3ccccc32)cc1 returned CYP2C9 inhib 41, PostGolgi yeast 1, CYP2C19 activ 0.8, CYP2C9 act 0.6, CYP2C19 inhib 21 and PostGolgi ctrl -3.
For COc1ccccc1NC(=O)C1=C(C)NC(=O)NC1c1cccc(OC)c1OC (stereo not given) the results were CYP2C9 inhib -13, PostGolgi yeast -2, CYP2C19 activ 1, CYP2C9 act 1.1, CYP2C19 inhib -1 and PostGolgi ctrl 3.
O=C(c1ccc2c(c1)OCO2)N1CCCC1 was read as CYP2C9 inhib -4, PostGolgi yeast 4, CYP2C19 activ 1.1, CYP2C9 act 1, CYP2C19 inhib -6 and PostGolgi ctrl 20.
For CCSc1ncc(/C=N/Nc2ccccc2)n1C the results were CYP2C9 inhib 52*, PostGolgi yeast 6, CYP2C19 activ 0.6, CYP2C9 act 0.5, CYP2C19 inhib 44 and PostGolgi ctrl 18.
Screening CCn1c(=S)[nH]c2cc(C(=O)OC)ccc2c1=O returned CYP2C9 inhib 10, PostGolgi yeast -3, CYP2C19 activ 1.1, CYP2C9 act 0.9, CYP2C19 inhib -6 and PostGolgi ctrl 14.
Screening Nc1nc(SCC(=O)NC2CCCC2)[nH]c(=O)c1-c1ccccc1 returned CYP2C9 inhib 17, PostGolgi yeast -10, CYP2C19 activ 0.7, CYP2C9 act 0.8, CYP2C19 inhib 29 and PostGolgi ctrl 18.
Cc1ccc(NC(=O)CN(C)S(=O)(=O)c2cccs2)cc1C was read as CYP2C9 inhib 17, PostGolgi yeast 10, CYP2C19 activ 0.2, CYP2C9 act 0.8, CYP2C19 inhib 79* and PostGolgi ctrl -3.
